Reference: PubChem BioAssay (NCI)
The panel holds about 79,000 compounds, 15% with a hit somewhere; the sample as a whole holds those more often. Active and inactive are the calls of the source. Cut-off read from the data, not from the text of the source: active = growth inhibition above about 70%; inactive = the rest.

What was measured:
[1] = NCI Yeast Anticancer Drug Screen. Data for the mec2-1 strain (AID 157); settings: S. cerevisiae mec2-1 strain, active compounds read high
Procedure, shortened: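 Vehicle-treated cultures served as reference for growth inhibition of compound-exposed mec2-1 yeast.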

[2] = NCI Yeast Anticancer Drug Screen. Data for the rad14 strain (AID 159);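 note: 0% = growth of vehicle-treated control cultures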; settings: S. cerevisiae rad14 strain growth inhibition, active compounds read high
Procedure, shortened: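 Screen for anticancer potential: a yeast strain altered in DNA damage repair is grown with compound, and reduced growth is quantified against vehicle controls.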

[3] = NCI Yeast Anticancer Drug Screen. Data for the sgs1 mgt1 strain (AID 161);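 note: 0% = growth of cultures given vehicle only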; settings: S. cerevisiae sgs1 mgt1 strain, active compounds read high
Procedure, shortened: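 Genetically altered yeast, compound exposure, growth inhibition relative to vehicle.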

[4] = NCI Yeast Anticancer Drug Screen. Data for the CLN2oe strain (AID 163);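 note: 0% = growth of vehicle-only control cultures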; settings: S. cerevisiae CLN2oe strain, active compounds read high
Procedure, shortened: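 Inhibition relative to vehicle-treated yeast is reported. Cells: strain with genetic alteration in cell-cycle control, grown with compound.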

[5] = NCI Yeast Anticancer Drug Screen. Data for the cln2 rad14 strain (AID 165);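 note: 0% = growth equal to vehicle treated cultures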; settings: S. cerevisiae cln2 rad14 strain, active compounds read high
Procedure, shortened: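 Each compound was tested on cln2 rad14 yeast. Inhibition of growth was calculated against vehicle-exposed controls.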

[6] = NCI Yeast Anticancer Drug Screen. Data for the bub3 strain (AID 167); settings: S. cerevisiae bub3 mutant strain, active compounds read high
Procedure, shortened: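 Screening used yeast with an engineered genetic alteration affecting cell cycle control. Compound-exposed cultures were compared with vehicle cultures, and reduced growth was taken as inhibition.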

[7] = NCI Yeast Anticancer Drug Screen. Data for the wt2 strain (AID 169);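 note: 0% = growth of vehicle-treated yeast cultures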; settings: S. cerevisiae wt2 strain growth inhibition, active compounds read high
Procedure, shortened: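 Inhibition of yeast growth was determined after compound treatment, normalised to controls receiving only vehicle.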

[8] = NCI Yeast Anticancer Drug Screen. Data for the mlh1 strain (AID 171);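 note: 0% = growth of vehicle-treated control cultures of the same strain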; settings: S. cerevisiae mlh1 strain growth inhibition, active compounds read high
Procedure, shortened: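 Vehicle-normalised growth inhibition of a repair- or checkpoint-altered yeast strain following compound treatment.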

[9] = NCI Yeast Anticancer Drug Screen. Data for the sgs1 strain (AID 173);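 note: 0% = growth of vehicle-only control cultures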; settings: S. cerevisiae sgs1 mutant, active compounds read high
Procedure, shortened: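 Screen format: yeast with repair or checkpoint alterations, compound exposure, growth read relative to vehicle.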

[10] = NCI Yeast Anticancer Drug Screen. Data for the mlh1 rad18 strain (AID 175); settings: S. cerevisiae mlh1 rad18 strain growth inhibition, active compounds read high
Procedure, shortened: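 Vehicle-treated cultures served as the reference for growth inhibition in a yeast strain carrying DNA damage repair alterations exposed to each compound.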

[11] = NCI Yeast Anticancer Drug Screen. Data for the rad52 strain (AID 147);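 note: 0% = growth of vehicle-treated control cultures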; settings: S. cerevisiae rad52 mutant growth inhibition, active compounds read high
Procedure, shortened: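 Vehicle-treated cultures served as the reference for growth inhibition of compound-exposed yeast bearing a DNA repair mutation.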

[12] = NCI Yeast Anticancer Drug Screen. Data for the wt1 strain (AID 149);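 note: 0% = growth of vehicle-treated wt1 cultures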; settings: S. cerevisiae wt1 strain (SPY 50644) growth inhibition, active compounds read high
Procedure, shortened: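 Using yeast strain wt1, compound-induced growth inhibition was determined against vehicle-treated cultures.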

[13] = NCI Yeast Anticancer Drug Screen. Data for the rad50EPP+ strain (AID 151);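 note: 0% = growth of vehicle-treated control cultures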; settings: S. cerevisiae rad50 mutant strain, active compounds read high
Procedure, shortened: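 In this screen, rad50EPP+ yeast were exposed to compounds. Growth inhibition was scored against vehicle-treated controls.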

[14] = NCI Yeast Anticancer Drug Screen. Data for the mgt1 strain (AID 153); settings: S. cerevisiae mgt1 mutant growth inhibition, active compounds read high
Procedure, shortened: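 mgt1 strain exposed; growth vs vehicle control recorded as inhibition.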

[15] = NCI Yeast Anticancer Drug Screen. Data for the rad50 strain (AID 155);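 note: 0% = growth of vehicle-only cultures of the same strain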; settings: S. cerevisiae rad50 strain growth inhibition, active compounds read high
Procedure, shortened: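 Relative growth inhibition (compound vs vehicle) was measured in yeast with a defined repair-gene alteration.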

[16] = at 5.0 µM (retest, dose inferred, filed as 0.5)
[17] = at 50.0 µM (retest, dose inferred, filed as 5.0)

Measured: growth inhibition

O=C1NC(c2cccc(OCc3ccccc3)c2)Nc2ccccc21 (stereo unspecified)
active: [1]; [17] 74% | [1]; at 50.0 µM 77.8% | [10]; [17] 71%
inactive: [1]; [16] 42% | [1]; at 11.0 µM 6% | [1]; at 33.0 µM 5% | [1]; at 100.0 µM 0% | [2]; at 1.2 µM -6% | [2]; at 3.7 µM -14% | [2]; at 11.0 µM -11% | [2]; at 33.0 µM -19% | [2]; at 100.0 µM -17% | [3]; [16] 5% | [3]; [17] 35% | [3]; at 50.0 µM 63.9% | [4]; at 1.2 µM -4% | [4]; at 3.7 µM -9% | [4]; at 11.0 µM -5% | [4]; at 33.0 µM -7% | [4]; at 100.0 µM 1% | [5]; [16] 35% | [5]; [17] 38% | [5]; at 50.0 µM 32.5% | [6]; at 1.2 µM 6% | [6]; at 3.7 µM 14% | [6]; [16] 20% | [6]; at 11.0 µM 8% | [6]; at 33.0 µM 4% | [6]; [17] 32% | [6]; at 50.0 µM 67.8% | [6]; at 100.0 µM 1% | [7]; at 1.2 µM -5% | [7]; at 3.7 µM -11% | [7]; at 11.0 µM -7% | [7]; at 33.0 µM -14% | [7]; at 100.0 µM 3% | [8]; at 1.2 µM 1% | [8]; at 3.7 µM 1% | [8]; at 11.0 µM 5% | [8]; at 33.0 µM -4% | [8]; at 100.0 µM -14% | [9]; at 1.2 µM 2% | [9]; at 3.7 µM 0% | [9]; at 11.0 µM -7% | [9]; at 33.0 µM -6% | [9]; at 100.0 µM -14% | [10]; [16] 36% | [10]; at 50.0 µM 65.2%

Cc1cccc(/C=N/NC(=S)NC2CCCCC2)n1
inactive: [11]; at 1.2 µM -8% | [11]; at 3.7 µM -9% | [11]; at 11.0 µM -8% | [11]; at 33.0 µM 9% | [11]; at 100.0 µM 6% | [12]; at 1.2 µM -7% | [12]; at 3.7 µM -6% | [12]; at 11.0 µM -4% | [12]; at 33.0 µM 10% | [12]; at 100.0 µM 6% | [13]; at 1.2 µM -8% | [13]; at 3.7 µM -8% | [13]; at 11.0 µM -13% | [13]; at 33.0 µM -13% | [13]; at 100.0 µM -12% | [14]; at 1.2 µM -5% | [14]; at 3.7 µM -8% | [14]; at 11.0 µM 19% | [14]; at 33.0 µM 20% | [14]; at 100.0 µM 21% | [15]; at 1.2 µM -7% | [15]; at 3.7 µM -9% | [15]; [16] -32% | [15]; at 11.0 µM -33% | [15]; at 33.0 µM 13% | [15]; at 50.0 µM 39.5% | [15]; at 100.0 µM 7% | [1]; at 1.2 µM 1% | [1]; at 3.7 µM -6% | [1]; [16] -23% | [1]; at 11.0 µM -5% | [1]; at 33.0 µM 11% | [1]; [17] 64% | [1]; at 50.0 µM 54.8% | [1]; at 100.0 µM 8% | [2]; at 1.2 µM -7% | [2]; at 3.7 µM -15% | [2]; at 11.0 µM -11% | [2]; at 33.0 µM 28% | [2]; at 100.0 µM 26% | [3]; [16] -25% | [3]; [17] 51% | [4]; at 1.2 µM -14% | [4]; at 3.7 µM -17% | [4]; at 11.0 µM -23% | [4]; at 33.0 µM 18% | [4]; at 100.0 µM 12% | [5]; [16] -24% | [5]; [17] 20% | [5]; at 50.0 µM 40.6% | [6]; at 1.2 µM -6% | [6]; at 3.7 µM -3% | [6]; [16] -30% | [6]; at 11.0 µM 16% | [6]; at 33.0 µM 32% | [6]; at 100.0 µM 20% | [7]; at 1.2 µM -4% | [7]; at 3.7 µM -4% | [7]; at 11.0 µM 1% | [7]; at 33.0 µM 26% | [7]; at 100.0 µM 18% | [8]; at 1.2 µM -6% | [8]; at 3.7 µM -4% | [8]; at 11.0 µM -3% | [8]; at 33.0 µM 12% | [8]; at 100.0 µM 8% | [9]; at 1.2 µM -3% | [9]; at 3.7 µM -2% | [9]; at 11.0 µM 9% | [9]; at 33.0 µM 40% | [9]; at 100.0 µM 29% | [10]; [16] -19% | [10]; [17] 55% | [10]; at 50.0 µM 62.5%
active: [15]; [17] 77% | [3]; at 50.0 µM 70.8% | [6]; [17] 79% | [6]; at 50.0 µM 72.7%
